# Laboratory results published in PubChem BioAssay.
# Where “and” joins values, the source holds several entries; their conditions need not be identical. Equal values may be shown once. Calls of active or inactive are those of the source. Rule as the data show it, unless noted: active = inhibition above about 80%; inactive = the rest.
# Assay: growth inhibition, single agents and combos, ICB984, cell-based, cisplatin or BGB combos, synergistic combos for chromothripsis tumors (AID 1671451; call rule not given here;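 also: 0% = vehicle DMSO and 100% = killing by high DMSO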)
# Settings: ICB984 medulloblastoma cells, drug combinations, at 0.5 µM, stronger effect = higher value
# 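Also: cells exposed for 96 hours before readout.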
row,SMILES,inhibition
1,Cc1ccc2nc(NCCN)c3ncc(C)n3c2c1,-16% (inactive)
2,C[C@]1(c2nc3c(C(N)=O)cccc3[nH]2)CCCN1,-18.7% (inactive) and -15.6% (inactive)
3,O=C(O)[C@H](Cc1c[nH]c2ccccc12)N1C(=O)c2ccccc2C1=O,-28.2% (inactive)
4,CN(C)CCN1C(=O)c2cccc3cc(N)cc(c23)C1=O,-22.6% (inactive)

# Same assay, conditions: ICB984 medulloblastoma cells, drug combinations, cisplatin combo, at 0.05 µM, stronger effect = higher value
row,SMILES,inhibition
1,Cc1ccc2nc(NCCN)c3ncc(C)n3c2c1,50.8%
2,C[C@]1(c2nc3c(C(N)=O)cccc3[nH]2)CCCN1,-73.4% and -19.3%
3,O=C(O)[C@H](Cc1c[nH]c2ccccc12)N1C(=O)c2ccccc2C1=O,1.23%
4,CN(C)CCN1C(=O)c2cccc3cc(N)cc(c23)C1=O,-15.5%

# Same assay, conditions: ICB984 medulloblastoma cells, drug combinations, cisplatin combo, at 0.5 µM, stronger effect = higher value
row,SMILES,inhibition
1,Cc1ccc2nc(NCCN)c3ncc(C)n3c2c1,-17.9%
2,C[C@]1(c2nc3c(C(N)=O)cccc3[nH]2)CCCN1,-14.2% and -3.56%
3,O=C(O)[C@H](Cc1c[nH]c2ccccc12)N1C(=O)c2ccccc2C1=O,-24.8%
4,CN(C)CCN1C(=O)c2cccc3cc(N)cc(c23)C1=O,-16.6%

# Same assay, conditions: ICB984 medulloblastoma cells, drug combinations, cisplatin combo, at 5 µM, stronger effect = higher value
row,SMILES,inhibition
1,Cc1ccc2nc(NCCN)c3ncc(C)n3c2c1,-22.2%
2,C[C@]1(c2nc3c(C(N)=O)cccc3[nH]2)CCCN1,-53.1% and -59.6%
3,O=C(O)[C@H](Cc1c[nH]c2ccccc12)N1C(=O)c2ccccc2C1=O,-12.9%
4,CN(C)CCN1C(=O)c2cccc3cc(N)cc(c23)C1=O,-25.7%

# Same assay, conditions: ICB984 medulloblastoma cells, drug combinations, measured here: 5 uM single agent, at 5 µM, stronger effect = higher value
row,SMILES,inhibition
1,Cc1ccc2nc(NCCN)c3ncc(C)n3c2c1,-10.1%
2,C[C@]1(c2nc3c(C(N)=O)cccc3[nH]2)CCCN1,-10.3% and -11.7%
3,O=C(O)[C@H](Cc1c[nH]c2ccccc12)N1C(=O)c2ccccc2C1=O,3.99%
4,CN(C)CCN1C(=O)c2cccc3cc(N)cc(c23)C1=O,-8.29%

# Assay: growth inhibition, single agents and combos, LFS_MB_1R, cell-based, cisplatin or BGB combos, synergistic combos for chromothripsis tumors (AID 1671452)
# Settings: LFS_MB_1R medulloblastoma cells, at 0.5 µM, stronger effect = higher value
row,SMILES,inhibition
1,Cc1ccc2nc(NCCN)c3ncc(C)n3c2c1,1.37% (inactive)
2,C[C@]1(c2nc3c(C(N)=O)cccc3[nH]2)CCCN1,-23.5% (inactive) and -13.6% (inactive)
3,O=C(O)[C@H](Cc1c[nH]c2ccccc12)N1C(=O)c2ccccc2C1=O,-21% (inactive)
4,CN(C)CCN1C(=O)c2cccc3cc(N)cc(c23)C1=O,-23% (inactive)

# Same assay, conditions: LFS_MB_1R medulloblastoma cells, measured here: combination with BGB IC40, at 0.05 µM, stronger effect = higher value
row,SMILES,inhibition
1,Cc1ccc2nc(NCCN)c3ncc(C)n3c2c1,-13.1%
2,C[C@]1(c2nc3c(C(N)=O)cccc3[nH]2)CCCN1,-41.9% and -23.5%
3,O=C(O)[C@H](Cc1c[nH]c2ccccc12)N1C(=O)c2ccccc2C1=O,-49.9%
4,CN(C)CCN1C(=O)c2cccc3cc(N)cc(c23)C1=O,-41.2%

# Same assay, conditions: LFS_MB_1R medulloblastoma cells, measured here: combination with cisplatin, at 0.5 µM, stronger effect = higher value
row,SMILES,inhibition
1,Cc1ccc2nc(NCCN)c3ncc(C)n3c2c1,-5.04%
2,C[C@]1(c2nc3c(C(N)=O)cccc3[nH]2)CCCN1,-45.7% and 4.68%
3,O=C(O)[C@H](Cc1c[nH]c2ccccc12)N1C(=O)c2ccccc2C1=O,-9.64%
4,CN(C)CCN1C(=O)c2cccc3cc(N)cc(c23)C1=O,-45%

# Same assay, conditions: LFS_MB_1R medulloblastoma cells, measured here: combination with cisplatin, at 5 µM, stronger effect = higher value
row,SMILES,inhibition
1,Cc1ccc2nc(NCCN)c3ncc(C)n3c2c1,83.6%
2,C[C@]1(c2nc3c(C(N)=O)cccc3[nH]2)CCCN1,-38.3% and -18.5%
3,O=C(O)[C@H](Cc1c[nH]c2ccccc12)N1C(=O)c2ccccc2C1=O,-81.2%
4,CN(C)CCN1C(=O)c2cccc3cc(N)cc(c23)C1=O,16.5%

# Assay: growth inhibition, single agents and combos, HTB85, cell-based, BGB or cisplatin IC20 combos, synergistic combos for chromothripsis tumors (AID 1671453);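 also: 0% = vehicle DMSO and 100% = high DMSO killing control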
# Settings: HTB85 osteosarcoma cells, drug combinations, at 0.5 µM, stronger effect = higher value
row,SMILES,inhibition
1,Cc1ccc2nc(NCCN)c3ncc(C)n3c2c1,7.35% (inactive)
2,C[C@]1(c2nc3c(C(N)=O)cccc3[nH]2)CCCN1,-20.2% (inactive) and -2.71% (inactive)
3,O=C(O)[C@H](Cc1c[nH]c2ccccc12)N1C(=O)c2ccccc2C1=O,-21.8% (inactive)
4,CN(C)CCN1C(=O)c2cccc3cc(N)cc(c23)C1=O,-12.9% (inactive)

# Same assay, conditions: HTB85 osteosarcoma cells, drug combinations, measured here: with BGB IC20, at 0.5 µM, stronger effect = higher value
row,SMILES,inhibition
1,Cc1ccc2nc(NCCN)c3ncc(C)n3c2c1,19.2%
2,C[C@]1(c2nc3c(C(N)=O)cccc3[nH]2)CCCN1,-24.9% and -6.8%
3,O=C(O)[C@H](Cc1c[nH]c2ccccc12)N1C(=O)c2ccccc2C1=O,-19.3%
4,CN(C)CCN1C(=O)c2cccc3cc(N)cc(c23)C1=O,-26.5%

# Same assay, conditions: HTB85 osteosarcoma cells, drug combinations, measured here: with BGB IC20, at 5 µM, stronger effect = higher value
row,SMILES,inhibition
1,Cc1ccc2nc(NCCN)c3ncc(C)n3c2c1,98.1%
2,C[C@]1(c2nc3c(C(N)=O)cccc3[nH]2)CCCN1,-10.1% and -13%
3,O=C(O)[C@H](Cc1c[nH]c2ccccc12)N1C(=O)c2ccccc2C1=O,-13.7%
4,CN(C)CCN1C(=O)c2cccc3cc(N)cc(c23)C1=O,10.3%

# Same assay, conditions: HTB85 osteosarcoma cells, drug combinations, measured here: with cisplatin IC20, at 0.5 µM, stronger effect = higher value
row,SMILES,inhibition
1,Cc1ccc2nc(NCCN)c3ncc(C)n3c2c1,-7.65%
2,C[C@]1(c2nc3c(C(N)=O)cccc3[nH]2)CCCN1,-31.1% and -8.43%
3,O=C(O)[C@H](Cc1c[nH]c2ccccc12)N1C(=O)c2ccccc2C1=O,-26.1%
4,CN(C)CCN1C(=O)c2cccc3cc(N)cc(c23)C1=O,-16.4%

# Same assay, conditions: HTB85 osteosarcoma cells, drug combinations, measured here: with cisplatin IC20, at 5 µM, stronger effect = higher value
row,SMILES,inhibition
1,Cc1ccc2nc(NCCN)c3ncc(C)n3c2c1,89.2%
2,C[C@]1(c2nc3c(C(N)=O)cccc3[nH]2)CCCN1,-30% and -31.9%
3,O=C(O)[C@H](Cc1c[nH]c2ccccc12)N1C(=O)c2ccccc2C1=O,-16.9%
4,CN(C)CCN1C(=O)c2cccc3cc(N)cc(c23)C1=O,6%

# Same assay, conditions: HTB85 osteosarcoma cells, drug combinations, single agent, at 5 µM, stronger effect = higher value
row,SMILES,inhibition
1,Cc1ccc2nc(NCCN)c3ncc(C)n3c2c1,91.7%
2,C[C@]1(c2nc3c(C(N)=O)cccc3[nH]2)CCCN1,-4.02% and -2.12%
3,O=C(O)[C@H](Cc1c[nH]c2ccccc12)N1C(=O)c2ccccc2C1=O,-18.1%
4,CN(C)CCN1C(=O)c2cccc3cc(N)cc(c23)C1=O,33.7%
